# CBFb-RUNX1 inh – inhibitors of human CBF-beta and RUNX1 interaction; AlphaScreen CBFb-His/RUNX1-biotin binding, biochemical; Potency, µM (top dose mostly 59.8 µM), without a hit: at the top dose activity, negative = inhibition, actives largely listed as inhibitors; 230,000 tested, under 10 active; AID 1477; active means well fitted curve in the direction sought with a large enough effect; inconclusive means small, poorly fitted or top-dose-only effect, or effect the other way, or another doubt; inactive means no such curve, though single readings can be large or run the other way; further: % of control where 0% means no effect
#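 Read-out: AlphaScreen. Format: His-CBF-beta with biotinylated RUNX1 (30 nM each) preincubated 20 min, compound 15 min, Ni-chelate plus streptavidin beads 90 min; room temperature throughout.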
# Rango-impB inh – inhibitors of Rango-importin beta complex formation; Rango CFP/YFP FRET sensor + importin beta, 45 min; Potency, µM (titrated, usually from 92.2 µM), for the others: at the highest dose inhibition of complex formation; 340,000 tested, 0.031% active;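 further: potency means the concentration at half of the fitted maximal effect; 0% = DMSO wells and 100% = buffer wells lacking importin beta; nearly all actives have a fitted effect of over 15% in size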
#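 Inhibition scored from the CFP 486 nm/YFP 530 nm FRET ratio 45 min after adding 0.125 microM importin beta to 50 nM Rango biosensor preincubated 5 min with compound (room temperature, PBS with DTT, Tween-20, BSA). No-importin wells as positive control.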
# MBNL1-CUG inh – blocks human MBNL1 binding to CUG repeat RNA; Q9NR56; TR-FRET MBNL1-His/biotin-(CUG)12 binding, 665/545 ratio; Potency, µM (doses to about 57.5 µM), without a hit: top-dose activity change, negative = inhibition, most hits filed as inhibitors; 280,000 tested, 0.036% active; active means well fitted inhibition curve with a large enough effect in the signal ratio, with a control signal flat, not every such curve was filed as active; inconclusive means small, poorly fitted or top-dose-only effect, or effect the other way, or a change in a side signal; inactive means no such curve, though single readings can be large or run the other way; the % refers to the signal ratio; further: potency means the concentration at half of the fitted maximal effect; on the % scale 0 is the no-effect control and ±100 the full control effect
# Target sequence (Q9NR56 whole entry, looked up): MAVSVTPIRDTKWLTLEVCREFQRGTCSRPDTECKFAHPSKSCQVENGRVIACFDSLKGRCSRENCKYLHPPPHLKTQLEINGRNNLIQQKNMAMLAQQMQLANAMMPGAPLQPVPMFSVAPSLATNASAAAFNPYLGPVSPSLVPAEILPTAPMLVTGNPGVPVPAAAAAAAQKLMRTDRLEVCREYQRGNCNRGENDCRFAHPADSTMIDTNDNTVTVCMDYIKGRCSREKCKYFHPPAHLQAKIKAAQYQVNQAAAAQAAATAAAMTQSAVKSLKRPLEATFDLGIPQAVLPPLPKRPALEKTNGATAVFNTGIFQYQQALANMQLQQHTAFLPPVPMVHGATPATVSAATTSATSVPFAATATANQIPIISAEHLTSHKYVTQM
#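 Inhibition of protein-RNA binding appears as loss of TR-FRET between terbium anti-His antibody on MBNL1-His and streptavidin-XL665 on biotin-(CUG)12. Activity is normalized to buffer-only and uninhibited-complex controls.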
# Rango release inh – inhibition of RanGTP-driven Rango-importin beta dissociation. Potency, µM (titrated, usually from 46.1 µM), for the others: at the top dose activity change, negative = inhibition. AID 540253. Biochemical FRET Rango-importin beta, RanGTP-induced dissociation. 340,000 tested, 0.071% active; further: potency means the concentration at half of the fitted maximal effect; % of control where 0% means no effect; nearly all actives have a fitted effect of over 45% in size
#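 Recombinant Rango FRET biosensor (EYFP–snurportin 1 IBB–cerulean CFP10) at 0.1 uM premixed with 0.25 uM importin beta in PBS, 1 mM DTT, 0.02% Tween-20, 0.1% BSA. Compound added 5 min; RanGTP-RCC1 (0.6 uM Ran, 2 mM GTP, 0.2 uM RCC1) then triggers release, read at 45 min.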
# ClpP mod – qHTS Assay for Activators of ClpP | ATP-dependent Clp protease proteolytic subunit (Bacillus subtilis (strain 168)), P80244 | purified B. subtilis ClpP, FRET peptide cleavage, 20 min | Potency, µM (series often up to 57.5 µM), for inactives: at the top dose activity change, negative = active | 340,000 tested, 1.9% active | AID 651965, 2013; active means well fitted falling curve with a large enough effect; inconclusive means small, poorly fitted or top-dose-only effect; inactive means no such curve, though single readings can be large or run the other way; further: potency means the concentration at half of the fitted maximal effect; the source files actives as falling curves though it sought activators and does not explain the sign; nearly all actives have a fitted effect of over 65% in size
# Target sequence (P80244 whole entry, looked up): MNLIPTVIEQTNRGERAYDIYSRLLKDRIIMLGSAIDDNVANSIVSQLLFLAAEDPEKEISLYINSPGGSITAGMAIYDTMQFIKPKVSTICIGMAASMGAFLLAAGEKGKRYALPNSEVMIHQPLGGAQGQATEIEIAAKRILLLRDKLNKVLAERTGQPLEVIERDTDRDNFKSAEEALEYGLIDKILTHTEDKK
#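 ClpP 10 microg/mL final, pH 8 Tris/KCl buffer with BSA, glycerol, Tween-20; compound pinned in; FRET-FV substrate; RT 20 min; Ex320/Em430; ΔFRET vs ADEP 5.8 microM, DMSO, no enzyme.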
# Starred values were filed as active, the others as inactive; ? = inconclusive; . = no result given; [ ] = dose if it differs, or a comment. Shown is part of a subset that was picked to be rich in hits. Unless noted, the call rests on the fitted dose curve.
SMILES,CBFb-RUNX1 inh,Rango-impB inh,MBNL1-CUG inh,Rango release inh,ClpP mod
Cc1ccc2ccc3cc(C(=O)Nc4ccc(C)c(F)c4)nc3c2[nH]1,.,.,.,.,-14%
Cc1ccc(C)c(S(=O)(=O)c2nnn3c2nc(NC2CCCCC2)c2sccc23)c1,.,.,.,.,35µM*
O=C(CN1CCN(c2cccc(Cl)c2)CC1)N1CCCC1,4%,0%,12%,-2%,0%
CCN1CCN(CC(=O)Nc2c(OC)cccc2OC)CC1,.,0%,4%,12%,22µM*
Cc1cc[n+]2c3c(cccc13)CCC2,-4%,3%,?,2%,25µM*
O=c1[nH]cnc2c1C1(CCCC1)Cc1ccccc1-2,4%,0%,-4%,0%,13µM*
COc1ccccc1CNc1cc(-c2ccccc2)ccc1OC,-9%,1%,.,16%,25µM*
COc1ccc(S(=O)(=O)N2CCCCC2)cc1NC(=O)c1ccco1,.,0%,-4%,-11%,16µM*
Cc1cccc(N2CCN(c3nc4ccccc4c4nnc(C)n34)CC2)c1C,.,.,.,.,-2%
COc1ccc(CC(=O)Nc2ccccc2C(C)=O)cc1S(=O)(=O)N1CCOCC1,.,9%,.,-3%,35µM*
CS(=O)(=O)c1ccc(C(O)C(CO)NC(=O)C(Cl)Cl)cc1 (stereo unspecified),3%,.,.,.,.
O=C(CCCn1c(=O)c2sccc2n(Cc2ccc(Cl)cc2)c1=O)NCc1ccc2c(c1)OCO2,.,.,.,.,-4%
Cc1nn(-c2ccccc2)c(N2CCCC2)c1/C=N/NC(=S)Nc1cc(C(F)(F)F)ccc1Cl,-3%,-3%,-7%,-1%,28µM*
CCN(CC)CCNC(=O)Cn1nc(C)c2c(C)n(-c3ccccc3)nc2c1=O,.,.,.,.,-9%
COc1ccc(NC(=O)Cn2nc(C)c3c(C)n(-c4ccccc4)nc3c2=O)cc1OC,.,.,.,.,0%
COc1cccc(-c2nc(SCc3cccc(Br)c3)n3[nH]c(=O)cc3n2)c1,.,.,.,.,0%
CCCCc1cc(=O)oc2cc(C)cc(OC(C)C(=O)O)c12 (stereo unspecified),3%,0%,1%,33%,16µM*
CCn1nnc2cc(C(=O)Nc3ccc(C)cc3Br)ccc21,.,.,.,.,-3%
O=C(NCc1cccs1)Nc1ccc(Cl)cc1,18%,5%,1%,14%,20µM*
CCCSc1nc(N)nc(-c2cccs2)c1C#N,13%,0%,5%,2%,25µM*
CC1CCCCN1C(=O)COC(=O)c1ccc(S(C)(=O)=O)c([N+](=O)[O-])c1 (stereo unspecified),.,.,.,.,-1%
Cc1ccc(C)c(N2CCN(CCCNC(=O)c3cnn(-c4ccc(F)cc4)c3C3CCN(C(=O)OC(C)(C)C)CC3)CC2)c1,.,.,.,.,1%
CN(CC(=O)Nc1cccc(S(=O)(=O)N2CCCC2)c1)Cc1ccccc1,.,-1%,.,-8%,25µM*
CCCCC#CC1C=CC(Oc2ccc(OC)cc2)C(CO)O1 (stereo unspecified),6%[13.1 µM],.,.,.,.
Cc1nc2c(C(=O)NCCc3ccc(Cl)cc3)cnn2c(C)c1Cc1ccc(F)cc1,.,.,.,.,25µM*
SMILES,CBFb-RUNX1 inh,Rango-impB inh,MBNL1-CUG inh,Rango release inh,ClpP mod
Cc1ccc(C(=O)CSc2nccn2-c2ccccc2)cc1,-17%,2%,-6%,1%,28µM*
Cn1cc(CCCC(=O)NCc2ccccc2)c2ccccc21,.,0%,-5%,-20%,.
CCCSCCCNC(=O)c1sc2nc(C)cc(C)c2c1-n1cccc1,.,.,.,.,0%
COc1cc(C=CC(=O)OCC=Cc2ccc3c(c2)OCO3)cc(OC)c1OC,.,2%,.,-15%,28µM*
CCN(CC)CCCNc1cc2n(c(=O)n1)CCc1cc(OC)c(OC)cc1-2,8%,?,6%,-2%,25µM*
CN1CCC(OC(=O)COc2ccc(Br)cc2)CC1,-6%,4%,-3%,10%,.
CS(=O)(=O)c1ccc2nc(NC(=O)c3ccc(NS(=O)(=O)c4ccc(F)c(F)c4)cc3)sc2c1,-2%,0%,21%,-1%,3%
O=S(=O)(c1cccc(-c2nnc(SCc3nc4ccccc4s3)o2)c1)N1CCOCC1,-11%,4%,10%,24%,28µM*
O=C(c1cccc(F)c1)N1CCC(N2CCOCC2)CC1,-7%,-3%,-10%,3%,14µM*
COc1ccc(NC(=O)c2c(C)oc3ccc(O)c(CN4CCCCCC4)c23)cc1Cl,.,.,.,.,-4%
COc1cccc(CNC(=O)CCC2CCCN(C/C=C/c3ccccc3OC)C2)c1 (stereo unspecified),4%,5%,7%,0%,-1%
CCCCN1CCc2nc(N3CCN(c4ncccn4)CC3)ncc2C1,.,.,.,.,-4%
COc1ccc2oc(C(=O)OCC(=O)N3C(C)CCCC3C)c(C)c2c1 (stereo unspecified),.,2%,6%,16%,?
CCOC(=O)c1c(C)[nH]c(C)c1S(=O)(=O)N1CCCC(C(=O)N2CCN(c3cccc(C)c3C)CC2)C1 (stereo unspecified),.,.,.,.,-1%
O=C(Nc1ccc(-c2nc3ccccc3o2)cc1)c1ccc(N2C(=O)C3C4C=CC(C4)C3C2=O)cc1 (stereo unspecified),-2%,2%,4%,8%,3.2µM*
CCCN1CCc2c(sc(NC(=O)CCS(=O)(=O)c3ccccc3)c2C(N)=O)C1,.,?,1%,?,-6%
O=C(Cc1ccccc1)Nc1nnc(-c2cccs2)s1,10%,1%,16%,3%,20µM*
Cc1c(C(=O)NCc2ccccc2)oc2c1-c1[nH]ncc1CC2,.,.,.,.,25µM*
COCCN=C1OC(=O)N2C(=O)C3=C4C(C[C@H]5C(=O)N(c6ccccc6)C(=O)[C@H]5[C@H]4[C@@]12Cc1ccccc1)[C@H]1C(=O)N(c2ccccc2)C(=O)[C@H]1[C@H]3C (stereo partly specified),-1%,.,.,.,.
Fc1ccc(-c2cc3nc(-c4ccccc4)cc(N4CCN(CCN5CCOCC5)CC4)n3n2)cc1,25%,?,15%,?,?
CC1CCCN(c2oc(-c3cccc4ccccc34)nc2C#N)C1 (stereo unspecified),9%,1%,0%,24%,3.2µM*
COc1cc2c3nnc(-c4ccc(F)cc4)c-3cn(Cc3ccc(C)cc3)c2cc1OC,17%,?,-13%,?,20µM*
CC(C)NC(=O)N[C@H]1C=C[C@H](CC(=O)NCc2ccc(Oc3ccccc3)cc2)O[C@@H]1CO,.,.,.,.,1%
CC(=O)Nc1ccc(NC(=O)Nc2ccc(C)c(C)c2)cc1,-2%,3%,6%,-6%,1%
c1ccc(-c2nc(-n3nc4ccccc4n3)nc3ccccc23)cc1,1%,3%,7%,13%,35µM*
CCC(C)n1c(=N)c(S(=O)(=O)c2ccc(C)cc2)cc2c(=O)n3cc(C)ccc3nc21 (stereo unspecified),.,.,.,.,-6%

# Compound activity (PubChem)
